21 molecules from PubChem BioAssay (NCI) can be followed below.

Compounds without any hit were thinned out: in the full panel of roughly 79,000, 15% have a hit. Values without a mark were called inactive. Active and inactive are the calls of the source. Rule as the data show it: active = growth inhibition above about 70%; inactive = the rest.

Assay [1] is described as follows: NCI Yeast Anticancer Drug Screen. Data for the rad50 strain (AID 155).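 Also: 0% = growth of vehicle-only cultures of the same strain.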 Conditions: S. cerevisiae rad50 strain growth inhibition; at 50.0 µM; active compounds read high. In a few lines:
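Cells are treated with compound, grown, and their growth is then scored against vehicle-only cultures of the same repair-deficient yeast strain.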

Assay [2] in a line: NCI Yeast Anticancer Drug Screen. Data for the mec2-1 strain (AID 157). As to conditions: S. cerevisiae mec2-1 strain, at 50.0 µM, active compounds read high. The procedure, abridged:
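Vehicle-treated cultures served as reference for growth inhibition of compound-exposed mec2-1 yeast.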

The nature of assay [3]: NCI Yeast Anticancer Drug Screen. Data for the sgs1 mgt1 strain (AID 161).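 Also: 0% = growth of cultures given vehicle only.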 As to conditions: S. cerevisiae sgs1 mgt1 strain, at 50.0 µM, active compounds read high. The procedure, abridged: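 Genetically altered yeast, compound exposure, growth inhibition relative to vehicle.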
Assay [4] is described as follows: NCI Yeast Anticancer Drug Screen. Data for the cln2 rad14 strain (AID 165).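 Also: 0% = growth equal to vehicle treated cultures.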 Conditions: S. cerevisiae cln2 rad14 strain, at 50.0 µM, active compounds read high. The procedure, abridged: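 Each compound was tested on cln2 rad14 yeast. Inhibition of growth was calculated against vehicle-exposed controls.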
A short description of assay [5]: NCI Yeast Anticancer Drug Screen. Data for the bub3 strain (AID 167). Conditions: S. cerevisiae bub3 mutant strain, at 50.0 µM, active compounds read high. The procedure, abridged:
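Part of a panel of yeast mutants defective in DNA damage repair or cell cycle regulation. Each strain is grown with compound, and inhibition is calculated relative to solvent-treated cultures.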

Assay [6] is described as follows: NCI Yeast Anticancer Drug Screen. Data for the mlh1 rad18 strain (AID 175). As to conditions: S. cerevisiae mlh1 rad18 strain growth inhibition; at 50.0 µM; active compounds read high. In a few lines: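 Vehicle-treated cultures served as the reference for growth inhibition in a yeast strain carrying DNA damage repair alterations exposed to each compound.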

`CN(C)CCNC(=O)c1cccc2[nH]c(-c3ccncc3)nc12`: the growth inhibition in assay [1] was 5.9%; in assay [2] it was -16.2%; in assay [3], -37.4%; in assay [4] it was -19.9%; in assay [5], -48%; in assay [6], -89.1%.
For the molecule `COC(=O)/C(C=Nc1ccccc1)=C(/C)O`, the growth inhibition was 7.35% in assay [1]; 5.1% in assay [2]; 9% in assay [3]; -29.2% in assay [4]; 11.4% in assay [5]; -1.2% in assay [6].
For the molecule `C[C@H]1CC[C@@]2(OC1)O[C@H]1C[C@H]3[C@@H]4CC[C@@H]5C[C@@H](OC6OC(CO)C(O)C(O)C6OC6OC(CO)C(O)C(O)C6O)CC[C@]5(C)[C@H]4CC[C@]3(C)[C@H]1[C@@H]2C` (stereo partly specified), the growth inhibition was 54.2% in assay [1]; 68.4% in assay [2]; 37.8% in assay [3]; 19.3% in assay [4]; -16.2% in assay [5]; 90.5% (active) in assay [6].
`ClCCCOCc1ccccc1`: the growth inhibition in assay [1] was 8.2%; in assay [2], -13.2%; in assay [3], 3.65%; in assay [4], 16.4%; in assay [5] it was 11.9%; in assay [6], 6.3%.
Regarding `O=S(=O)(c1ccc(OCCOc2ccc(S(=O)(=O)N3CCOCC3)cc2)cc1)N1CCOCC1`, the growth inhibition was 0.55% in assay [1]; 7.75% in assay [2]; 12.6% in assay [3]; -15.4% in assay [4]; 2.95% in assay [5]; -14% in assay [6].
`Nc1nc(C(=O)O)c(N=Nc2ccccc2)c(=O)[nH]1`: the growth inhibition in assay [1] is 31.1%; in assay [2], -10.2%; in assay [3] it was 7.35%; in assay [4] it was 24.4%; in assay [5] it was -16.1%; in assay [6] it was -20.8%.
With `Nc1nc(Cl)c2nc(Cl)n(C3OC(CO)C(O)C3O)c2n1` (stereo unspecified), the growth inhibition in assay [1] is -7.1%; in assay [2], 1.75%; in assay [3] it was -8.7%; in assay [4], -16%; in assay [5], 4.5%; in assay [6] it was -4.25%.
For the molecule `CC1=COC(=O)[C@@H]2[C@@H](C)CC[C@@H]12`, the growth inhibition is 1.1% in assay [1]; -3.65% in assay [2]; -9.6% in assay [3]; 10.3% in assay [4]; 6.05% in assay [5]; -4.2% in assay [6].
As for `CCCCCCCI`, the growth inhibition in assay [1] is -8.9%; in assay [2] it was 20.9%; in assay [3], 6.9%; in assay [4], -21.6%; in assay [5], 1.65%; in assay [6], 23.8%.
Consider `N#Cc1cccc(N2C(=O)C3C4C=CC(C3C2=O)C2C(=O)N(c3cccc(C#N)c3)C(=O)C42)c1` (stereo unspecified), for which the growth inhibition in assay [1] was -8.5%; in assay [2], -0.65%; in assay [3] it was -6.25%; in assay [4] it was 26.6%; in assay [5], -0.35%; in assay [6], -18.4%.
With `Nc1nc(SCc2ccccc2)c2ncn(Cc3ccccc3)c2n1`, the growth inhibition in assay [1] was 5.75%; in assay [2], -7.55%; in assay [3] it was -15.1%; in assay [4], 10.5%; in assay [5] it was -2.9%; in assay [6] it was 9.55%.
As to `COC(=O)CC(C)(O)CCCC(C)C` (stereo unspecified), the growth inhibition is 11.2% in assay [1]; -5.15% in assay [2]; 16.9% in assay [3]; -17.9% in assay [4]; 3.9% in assay [5]; -14.2% in assay [6].
As for `CCOC(=O)c1c2cccccc-2nc1Nc1cccc2c(C)ccnc12`, the growth inhibition in assay [1] is 11.7%; in assay [2], -21%; in assay [3], -2.8%; in assay [4], 9.7%; in assay [5] it was -16.1%; in assay [6] it was 5.55%.
Regarding `CC(=Nc1cccc(C(F)(F)F)c1)c1c(O)cc(C)oc1=O`, the growth inhibition was 9.25% in assay [1]; 14.8% in assay [2]; 24.9% in assay [3]; 11.7% in assay [4]; 28.2% in assay [5]; 35.1% in assay [6].
Regarding `CC(=O)Oc1ccc(C2COc3cc(OC(C)=O)c(OC(C)=O)cc3C2)cc1` (stereo unspecified), the growth inhibition is 21.2% in assay [1]; 31.6% in assay [2]; 43% in assay [3]; 9.4% in assay [4]; 49.6% in assay [5]; 37.5% in assay [6].
In the case of `O=S1(=O)C2C=CC1CCCC2`, the growth inhibition was 3.35% in assay [1]; -12.7% in assay [2]; -6.9% in assay [3]; -30.9% in assay [4]; -11.6% in assay [5]; 2.05% in assay [6].
Regarding `Cc1ccc(F)c([N+](=O)[O-])c1`, the growth inhibition is -3.55% in assay [1]; 7.1% in assay [2]; -10.5% in assay [3]; 0% in assay [4]; -9.65% in assay [5]; -6.5% in assay [6].
As to `CCC1CN2CCc3c([nH]c4ccccc34)[C@@](C(=O)OC)(c3cc4c(cc3OC)N(C)C3C(O)(C(=O)OC)C(C(=O)OC)C5(CC)C=CCN6CCC43C65)C[C@@H](C2)[C@@H]1C(C)(C)C` (stereo partly specified), the growth inhibition in assay [1] was -6.3%; in assay [2], -10%; in assay [3], -9%; in assay [4] it was -13.6%; in assay [5], -36.3%; in assay [6], -72.7%.
Regarding `CC1OC(c2ccccc2)C(=O)N1C1(C)C(=O)N2CCOC21c1ccccc1` (stereo unspecified), the growth inhibition in assay [1] was 8.4%; in assay [2], 11.2%; in assay [3] it was 2.15%; in assay [4], 5%; in assay [5], -1.95%; in assay [6], -3.05%.
In the case of `O=[N+]([O-])c1cc(Cl)ccc1Nc1ccccc1`, the growth inhibition was 51.3% in assay [1]; 32.5% in assay [2]; 57.1% in assay [3]; 4.65% in assay [4]; 24.8% in assay [5]; 53.5% in assay [6].
For `Cc1cc2c(cc1C)NC(=O)C(NC(=O)c1ccc(Cl)cc1)C=N2` (stereo unspecified), the growth inhibition in assay [1] is -0.55%; in assay [2], 15.6%; in assay [3], 15.1%; in assay [4], -27.4%; in assay [5], 5.95%; in assay [6], 2.95%.
